Data reported in ChEMBL document CHEMBL3988442, “University of Dundee, Small-Polar-MMV Screening Library” (2021).
Screen size: about 85,000 compounds; about 440 (0.52%) showed an effect of 50% or more. The sample holds strong results, similar compounds and a random draw of the others, so the mix is not that of the screen.

Assay: In vitro enzyme assay to detect hydrolysis of chlorophenol red-beta-D-[…] directly proportional to the number of Toxoplasma stably expressing beta-galactosidase
Format: functional, organism-based, Toxoplasma gondii
Design: scale not given: in the data most compounds retested in dose-response had high values

Cc1nn(C)c(C)c1NC(=O)N1CCSCC1
Percent Effect (50 µM): -12.54%

O=C(NCc1cccc(Cl)c1)c1cnns1
Percent Effect (50 µM): -15.41%

CC(N)CCNS(=O)(=O)c1ccccc1 (centres undefined)
Percent Effect (50 µM): -13.24%

CCN(CC)CCCNCC1CCOC(C)(C)C1 (centres undefined)
Percent Effect (10 µM): 1.68%

Cc1nc(CC(=O)NCCN2CCNC2=O)c(C)s1
Percent Effect (50 µM): -2.42%

NC(=O)CC1CCCCN1c1ccc(C(F)(F)F)cn1 (centres undefined)
Percent Effect (50 µM): -10.18%

CC1c2ncc(COc3cccnc3)n2CCN1C(=O)Cc1ccco1.O=C(O)C(F)(F)F (centres undefined)
Percent Effect (10 µM): -0.5977%

CCc1nnc(NC(=O)c2ccc(S(=O)(=O)NC)o2)s1
Percent Effect (50 µM): -1.635%

O=C(CC1CSCCN1)NCCc1ccc(F)cc1F (centres undefined)
Percent Effect (50 µM): 0.8144%

CC(N)(CO)c1ccc(Br)cc1 (centres undefined)
Percent Effect (50 µM): 5.046%

CN(Cc1ccccc1)C1(CN)CCC1
Percent Effect (50 µM): -8.467%

Cc1nc2c(c(NCc3ccc(N)nc3)n1)CCCC2
Percent Effect (50 µM): 50.4%

Cc1ccc(CNC(=O)C2CCCCC(=O)N2)o1 (centres undefined)
Percent Effect (50 µM): 50.04%

Cl.NC1CCc2nc(-c3cccnc3)nc(Nc3ccc(F)cc3)c2C1 (centres undefined)
Percent Effect (10 µM): 24.29%

OCCNc1nccc(-c2c[nH]nc2-c2cccnc2)n1
Percent Effect (10 µM): -8.104%

NC(=O)OCCNC(=O)c1occc1Br
Percent Effect (50 µM): 5.554%

O=C(O)C(F)(F)F.O=C([C@@H]1CCO[C@@H]2CCN(Cc3cccs3)C[C@H]21)N1CCCCO1
Percent Effect (10 µM): -10.74%

O=C(NC1CCCSC1)N(CCO)C1CC1 (centres undefined)
Percent Effect (50 µM): 98.6%

CC1(C)CC(=O)CN1C(=O)c1cc(Cl)c2c(c1)OCO2
Percent Effect (50 µM): 7.211%

CNC(=O)CN(C)C(=O)CCc1ccc(Br)cc1F
Percent Effect (50 µM): 0.9597%

Cc1ccc(Cn2cc(Br)c(NS(C)(=O)=O)n2)cc1
Percent Effect (10 µM): 20%

CCS(=O)(=O)N(C)CC(=O)Nc1cc(C)on1
Percent Effect (50 µM): -10.63%

COc1ccc(Nc2nc3c(C)nn(C)c3c(=O)n2C)cc1
Percent Effect (10 µM): 8.6%

OC(CNC1CCOCC1)c1cccc(OCc2ccccc2)c1 (centres undefined)
Percent Effect (10 µM): 6.488%

CN1CCCCC1CCC(=O)NCCc1ccncc1 (centres undefined)
Percent Effect (50 µM): 15.39%

O=C(O)C1CCCN1c1nc(-c2ccc(Cl)cc2)cc(C(F)(F)F)n1 (centres undefined)
Percent Effect (10 µM): 8.669%

CCn1nc(C)c2nc(C)nc(NCCCn3cccn3)c21
Percent Effect (10 µM): 20.67%

Nc1c[nH]nc1-c1ccccn1
Percent Effect (50 µM): 64.31%

CCCc1nc(NCCCOC)c2c(n1)c(C)nn2CC
Percent Effect (10 µM): 90.71%

CCc1n[nH]c(NC(=O)c2cc(C(C)=O)cs2)n1
Percent Effect (50 µM): -2.258%

CN(C)[C@@H]1CN(C(=O)c2cccn2C)C[C@H]1CO
Percent Effect (50 µM): -4.756%

O=C(CN1CCn2ccnc2C1)NC1CCS(=O)(=O)C1 (centres undefined)
Percent Effect (50 µM): 6.953%

CCC(=O)NC1CCCN(Cc2ccc(NC(C)=O)cc2)C1 (centres undefined)
Percent Effect (10 µM): 8.052%

CN(C)C(=O)Nc1cc(F)cc(F)c1
Percent Effect (50 µM): 57.68%

CCn1ccnc1C1CCN(CC(=O)N(C)C)CC1
Percent Effect (50 µM): 16.85%

CS(=O)(=O)C1CCCCN(C(=O)CC2CCSCC2)C1 (centres undefined)
Percent Effect (50 µM): -13.3%

CNc1cc(-c2cccc(OC)c2)[nH]n1
Percent Effect (50 µM): 98.42%

CCCc1noc(COc2nc(C)no2)n1
Percent Effect (50 µM): 3.348%

Cc1ccc(CN(CCCn2ccnc2)Cc2ccccc2O)s1.O=C(O)CC(O)(CC(=O)O)C(=O)O
Percent Effect (10 µM): -8.716%

CC(O)CN(CCN)C(=O)OC(C)(C)C (centres undefined)
Percent Effect (50 µM): -7.411%

O=C(NCC(O)C1CCCCC1)[C@@H](O)c1ccccc1 (some centres undefined)
Percent Effect (50 µM): -2.815%

CC1(c2ccccc2)CCCN(Cc2cncn2C2CCCC2)C1 (centres undefined)
Percent Effect (10 µM): 64.76%

Cc1cc(CN2CCC3(CC2)COC(COc2ccccn2)C3)no1 (centres undefined)
Percent Effect (10 µM): 96.36%

Cc1cc(CNc2ncnc3c2cnn3C)on1
Percent Effect (50 µM): -29.33%

Cc1[nH]c2ccccc2c1-c1ccnc(N[C@H](CO)CC(C)C)n1
Percent Effect (10 µM): 53.1%

CCn1c(SCC(N)=O)nnc1-c1cccnc1
Percent Effect (50 µM): -5.033%

CCc1nccn1CCNC(=O)Cn1nc(C)cc1N
Percent Effect (50 µM): 0.7856%

CC(NC(=O)NCCN1CCCCCC1=O)c1nncn1C (centres undefined)
Percent Effect (10 µM): 3.231%

CC(NC(=O)C1CCNCC1)c1cccc(F)c1 (centres undefined)
Percent Effect (50 µM): 17.33%

O=C(c1cnccn1)N1CCC(CN2CCOCC2)CC1
Percent Effect (10 µM): 17.94%

CC(=O)Nc1ncc(S(=O)(=O)Nc2ccccc2)s1
Percent Effect (10 µM): 62.69%

CNS(=O)(=O)c1c[nH]cn1
Percent Effect (50 µM): -8.669%

COc1c(CNC2CCOc3ccccc32)c(C(C)C)nn1C (centres undefined)
Percent Effect (10 µM): 0.6462%

CCCC(=O)N1CCN(C(=O)NCC)CC1
Percent Effect (50 µM): 54.38%

Cc1noc(C)c1C(=O)N(C)C1CCS(=O)(=O)C1 (centres undefined)
Percent Effect (50 µM): -15.63%

Cc1ccsc1CN(C)C(=O)C(CN)c1ccccc1 (centres undefined)
Percent Effect (50 µM): -6.582%

N#Cc1ccc(-n2nccc2N)cc1
Percent Effect (50 µM): 92.39%

CC(=O)c1cccc(OCC(=O)NC2CCCC2)c1
Percent Effect (50 µM): -4.665%

CC[C@H](N)C(=O)N(C)CCOc1cccc(Cl)c1
Percent Effect (50 µM): 33.07%
